Assay results as given in PubChem BioAssay (Tox21).
Results filed as inconclusive are left out. The source made the active and inactive calls. Unless noted, calls follow the shape of the dose curve; as a rule, active = well fitted curve in the direction sought with a large enough effect in the repeat runs; inconclusive = weak or mixed curves; inactive = no such curve, though single readings can be large; an effect the other way counts as inactive or inconclusive.

Key:
[1] = qHTS assay to identify small molecule agonists of the androgen receptor (AR) signaling pathway in the presence of an antagonist - cell viability counter screen (AID 1259379); details: MDA-kb2 viability, CellTiter-Fluor, 16 h; series mostly up to 92.4 µM; also: nearly all actives have a fitted effect of over 25% in size; also: potency is read from the fitted curve at half-maximal effect
Method in brief: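 Cells: MDA-kb2 (MMTV-luc, AR and GR elements), 3,000/well, 5 hr settle. Added: nilutamide 3.0uM final, then compounds (15 conc.). Incubation: 16 hr, 37C, no CO2. Read-out: CellTiter-Fluor, 1 hr, fluorescence.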

[2] = qHTS assay to identify small molecule antagonists of the estrogen receptor beta (ER-beta) signaling pathway - cell viability counter screen (AID 1259382); details: ER-beta-UAS-bla HEK293T viability, CellTiter-Glo luminescence, 16 h; series mostly up to 92.4 µM; also: nearly all actives have a fitted effect of over 55% in size; also: potency is read from the fitted curve at half-maximal effect
Method in brief: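 Cells: ER-beta-UAS-bla HEK293T, 2,000/well, 2% CS-FBS, 6 hr settle. Cpd + E2 (1nM final), 16 hr, 37C/5% CO2. Bla FRET substrate 2 hr RT, then CellTiter-Glo 30 min RT, luminescence.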

[3] = qHTS assay to identify small molecule agonists or antagonists of the thyroid stimulating hormone receptor (TSHR) signaling pathway - wild type cell line counter screen (AID 1259384; calls by dose curve); details: HEK293 wild type, cAMP HTRF counter-screen, active compounds read high; series mostly up to 92.4 µM
Method in brief: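 Wild-type HEK293 cells were plated 18 h at 37 C/5% CO2, pin-dosed with compound plus Ro20-1724 medium, held 30 min at room temperature, then given cAMP-d2 and anti-cAMP-cryptate; fluorescence was read after 1 h. Fifteen concentrations, triplicate.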

[4] = target: Progesterone receptor (Homo sapiens) (UniProt P06401); experiment: qHTS assay to identify small molecule agonists of the progesterone receptor (PR) signaling pathway (AID 1346784; calls by dose curve; also: nearly all actives have a fitted effect of over 30% in size); details: PR-UAS-bla HEK293T, beta-lactamase FRET ratio, 16 h; series mostly up to 92.4 µM
Method in brief: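 Using charcoal-stripped serum (2%) to limit endogenous steroids, PR-UAS-bla HEK 293T cells received compounds for 16 hr at 37C after 6 hr plating; beta-lactamase FRET fluorescence was recorded following 2 hr substrate loading at room temperature.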

[5] = qHTS assay to identify small molecule antagonists of the TGF-beta/Smad signaling pathway - cell viability counter screen (AID 1346824); details: SBE-bla HEK293T viability, CellTiter-Glo luminescence; series mostly up to 76.8 µM; also: nearly all actives have a fitted effect of over 50% in size
Method in brief: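 SBE-bla HEK 293T cells were plated overnight at 37 C, then given compounds in DMSO plus TGF-beta1 (added as 0.25 ng/mL solution) for 5 hr. After the bla read, CellTiter-Glo was added to the same wells and luminescence read after 30 min at room temperature.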

[6] = target: Thyrotropin-releasing hormone receptor (Homo sapiens) (UniProt P34981); experiment: qHTS assay to identify small molecule antagonists of the thyrotropin-releasing hormone receptor (TRHR) signaling pathway (AID 1346877; active = well fitted inhibition curve with a large enough effect in the repeat runs, not every such curve was filed as active); details: TRHR-HEK293, TRH-induced calcium fluorescence, antagonist mode; series mostly up to 51.3 µM
Method in brief: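 Intracellular calcium fluorescence, read kinetically every second over 3 min, reports TRH-evoked signalling in HEK293 cells carrying TRHR. Test compounds were added 5 min ahead of a 1 nM TRH challenge.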

[7] = target: Thyrotropin-releasing hormone receptor (Homo sapiens) (UniProt P34981); experiment: qHTS assay to identify small molecule agonists of the thyrotropin-releasing hormone receptor (TRHR) signaling pathway (AID 1346891; calls by dose curve;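 also: HEK293 cells expressing TRHR with calcium dye readout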); details: TRHR-HEK293 calcium fluorescence, agonist mode; series mostly up to 57.6 µM
Method in brief: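 In 1536-format, 1500 TRHR-Hek293 cells per well grew 18 h, took up calcium dye for 2 h at 37 °C, received compound, and were read kinetically; 15-point titrations, triplicates.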

[8] = target: Estrogen receptor (Homo sapiens) (UniProt P03372); experiment: qHTS assay to identify small molecule agonists of the estrogen receptor alpha (ER-alpha) signaling pathway in the presence of an antagonist (AID 1259383; calls by dose curve; also: top concentration of the series differs between compounds; nearly all actives have a fitted effect of over 15% in size); details: VM7Luc4E2 cells, ERE-luciferase, +ICI-182,780, 22 h; series mostly up to 92.4 µM
Method in brief: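 VM7Luc4E2, endog. ER-alpha + 4×ERE-luc; charcoal-stripped FBS, phenol red-free, 5 d; 24hr plating; +10.0nM ICI-182,780 (final); cpds 15 conc, 22hr, 37C/5% CO2; ONE-Glo luminescence.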

[9] = qHTS assay to identify small molecule agonists of the estrogen receptor alpha (ER-alpha) signaling pathway in the presence of an antagonist - cell viability counter screen (AID 1259386); details: VM7Luc4E2 viability, CellTiter-Fluor fluorescence, 22 h; series mostly up to 92.4 µM;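 also: cells exposed to compounds for 22 h at 37 °C before the viability read; nearly all actives have a fitted effect of over 30% in size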; also: potency is read from the fitted curve at half-maximal effect
Method in brief: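 VM7Luc4E2, stripped-serum pre-culture 5 d; 24hr plating; +ICI-182,780 10.0nM final; cpds 15 conc, 22hr, 37C/5% CO2; CellTiter-Fluor added at 21hr, fluorescence 1hr later.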

[10] = target: Progesterone receptor (Homo sapiens) (UniProt P06401); experiment: qHTS assay to identify small molecule antagonists of the progesterone receptor (PR) signaling pathway (AID 1346795; active = well fitted inhibition curve with a large enough effect in the signal ratio in the repeat runs, not every such curve was filed as active; the % refers to the signal ratio; also: potency is read from the fitted curve at half-maximal effect); details: PR-UAS-bla HEK293T, beta-lactamase FRET ratio, 16 h; series mostly up to 92.4 µM
Method in brief: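 Inhibition of R5020-induced (1 nM final) beta-lactamase reporter signal in PR-UAS-bla HEK293T cells was scored by FRET fluorescence after overnight (16 hr) compound treatment.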

[11] = qHTS assay to identify small molecule agonists of the TGF-beta/Smad signaling pathway - cell viability counter screen (AID 1346829); details: SBE-bla HEK293T viability, CellTiter-Glo luminescence, 5 h; series mostly up to 76.8 µM; also: top concentration of the series differs between compounds; nearly all actives have a fitted effect of over 45% in size
Method in brief: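 Compound-treated SBE-bla HEK 293T cells (5 hr, 37 C) were assessed for viability with CellTiter-Glo in parallel with the reporter read.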

[12] = qHTS assay to identify small molecule agonists of the TGF-beta/Smad signaling pathway (AID 1346859; active = well fitted activation curve with a large enough effect in the signal ratio in the repeat runs, not every such curve was filed as active; the % refers to the signal ratio); details: SBE-bla HEK293T, TGF-beta/Smad beta-lactamase reporter, 5 h; series mostly up to 76.8 µM
Method in brief: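 Stable Smad binding element-beta-lactamase HEK 293T cells; 5 hr compound exposure at 37 C under 5% CO2; 2 hr room-temperature substrate step; fluorescence excited at 405 nm, collected at 460 nm and 530 nm.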

[13] = Human pregnane X receptor (PXR) small molecule agonists, qHTS cell viability counter screen (AID 1346977); details: PXR-Luc HepG2 viability, CellTiter-Fluor, 24 h; series mostly up to 92.4 µM; also: nearly all actives have a fitted effect of over 50% in size; also: potency is read from the fitted curve at half-maximal effect
Method in brief: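 Readout is CellTiter-Fluor fluorescence from PXR-Luc HepG2 cells. Plated cells rested 5hr, then were treated with compounds for 24hr at 37C and 5% CO2, with reagent present during the last hour.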

[14] = qHTS assay to identify small molecule antagonists of the progesterone receptor (PR) signaling pathway - cell viability counter screen (AID 1346798); details: PR-UAS-bla HEK293T viability, CellTiter-Glo luminescence, 16 h; series mostly up to 92.4 µM; also: nearly all actives have a fitted effect of over 50% in size; also: potency is read from the fitted curve at half-maximal effect
Method in brief: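 ATP content as viability readout: CellTiter-Glo luminescence, 30 min room temperature, in PR-UAS-bla HEK293T cells after 16 hr compound/R5020 treatment at 37C and 5% CO2.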

[15] = qHTS assay to identify small molecule agonists of the progesterone receptor (PR) signaling pathway - cell viability counter screen (AID 1346799; calls by dose curve; also: nearly all actives have a fitted effect of over 45% in size; also: potency is read from the fitted curve at half-maximal effect); details: PR-UAS-bla HEK293T viability, CellTiter-Glo luminescence, 16 h; series mostly up to 92.4 µM
Method in brief: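 Cytotoxicity in PR-bla HEK293T cells: 16 h compound, 37C; CellTiter-Glo added post-FRET read; luminescence after 30 min RT.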

[16] = target: Thyrotropin receptor (Homo sapiens) (UniProt P16473); experiment: qHTS assay to identify small molecule antagonists of the thyroid stimulating hormone receptor (TSHR) signaling pathway (AID 1259385; calls by dose curve; also: nearly all actives have a fitted effect of over 20% in size); details: TSHR-HEK293 cAMP HTRF, TSH-stimulated antagonist mode; series mostly up to 92.4 µM
Method in brief: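 TSHR-HEK293 cells were plated and held 18 h at 37C/5% CO2, then given compound plus Ro20-1724 and stimulated with TSH at 1.5 ng/mL final. After 30 min at room temperature, cAMP was detected with cAMP-d2/anti-cAMP-cryptate (1 h) by fluorescence.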

[17] = target: Androgen receptor (Homo sapiens) (UniProt P10275); experiment: qHTS assay to identify small molecule agonists of the androgen receptor (AR) signaling pathway in the presence of an antagonist (AID 1259381; calls by dose curve; also: nearly all actives have a fitted effect of over 15% in size); details: MDA-kb2 MMTV-luciferase, AR agonist + nilutamide, 16 h; series mostly up to 92.4 µM
Method in brief: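 MDA-kb2 cells, 3,000/well, rested 5hr at 37C/0% CO2 → nilutamide 3.0uM final or buffer → compounds, 15 conc. → 16hr at 37C → ONE-Glo, 30min RT → luminescence.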

[18] = qHTS assay to identify small molecule agonists of the estrogen receptor beta (ER-beta) signaling pathway - cell viability counter screen (AID 1259380); details: ER-beta-bla HEK293T viability, CellTiter-Glo luminescence, 16 h; series mostly up to 92.4 µM; also: nearly all actives have a fitted effect of over 30% in size; also: potency is read from the fitted curve at half-maximal effect
Method in brief: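 HEK293T ER-beta-UAS-bla; 2% CS-FBS; 6 hr pre-plate, 16 hr cpd at 37C/5% CO2; LiveBLAzer read first, then CellTiter-Glo 30 min RT, luminescence.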

Measured: Potency

Sequence of Thyrotropin-releasing hormone receptor (Homo sapiens) (P34981 whole entry, looked up): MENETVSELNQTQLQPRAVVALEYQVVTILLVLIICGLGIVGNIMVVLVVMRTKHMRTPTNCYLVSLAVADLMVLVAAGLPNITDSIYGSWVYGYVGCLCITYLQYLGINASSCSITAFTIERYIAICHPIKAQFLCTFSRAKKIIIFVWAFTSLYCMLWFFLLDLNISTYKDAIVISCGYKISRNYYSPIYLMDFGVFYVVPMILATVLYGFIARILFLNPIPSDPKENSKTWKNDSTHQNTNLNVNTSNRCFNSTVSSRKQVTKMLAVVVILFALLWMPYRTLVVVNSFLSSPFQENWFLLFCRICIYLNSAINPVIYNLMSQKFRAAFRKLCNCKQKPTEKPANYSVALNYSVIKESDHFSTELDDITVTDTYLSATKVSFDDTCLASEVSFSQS
Sequence of Estrogen receptor (Homo sapiens) (P03372 whole entry, looked up): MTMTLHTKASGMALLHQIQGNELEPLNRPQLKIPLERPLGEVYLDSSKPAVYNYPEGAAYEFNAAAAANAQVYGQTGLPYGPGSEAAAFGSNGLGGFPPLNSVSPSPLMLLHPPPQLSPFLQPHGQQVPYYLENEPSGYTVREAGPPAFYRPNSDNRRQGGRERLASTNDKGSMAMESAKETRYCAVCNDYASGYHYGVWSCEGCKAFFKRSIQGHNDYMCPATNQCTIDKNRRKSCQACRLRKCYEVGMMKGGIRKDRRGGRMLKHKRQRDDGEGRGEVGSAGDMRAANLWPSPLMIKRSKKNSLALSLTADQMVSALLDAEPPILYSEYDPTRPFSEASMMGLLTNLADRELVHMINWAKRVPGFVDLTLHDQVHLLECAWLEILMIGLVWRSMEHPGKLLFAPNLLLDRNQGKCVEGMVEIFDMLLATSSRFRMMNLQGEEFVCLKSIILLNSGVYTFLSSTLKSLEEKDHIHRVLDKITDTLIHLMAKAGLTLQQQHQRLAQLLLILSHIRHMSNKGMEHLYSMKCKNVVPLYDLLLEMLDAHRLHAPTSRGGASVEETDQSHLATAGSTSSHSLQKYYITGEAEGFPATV
Sequence of Progesterone receptor (Homo sapiens) (P06401 whole entry, looked up): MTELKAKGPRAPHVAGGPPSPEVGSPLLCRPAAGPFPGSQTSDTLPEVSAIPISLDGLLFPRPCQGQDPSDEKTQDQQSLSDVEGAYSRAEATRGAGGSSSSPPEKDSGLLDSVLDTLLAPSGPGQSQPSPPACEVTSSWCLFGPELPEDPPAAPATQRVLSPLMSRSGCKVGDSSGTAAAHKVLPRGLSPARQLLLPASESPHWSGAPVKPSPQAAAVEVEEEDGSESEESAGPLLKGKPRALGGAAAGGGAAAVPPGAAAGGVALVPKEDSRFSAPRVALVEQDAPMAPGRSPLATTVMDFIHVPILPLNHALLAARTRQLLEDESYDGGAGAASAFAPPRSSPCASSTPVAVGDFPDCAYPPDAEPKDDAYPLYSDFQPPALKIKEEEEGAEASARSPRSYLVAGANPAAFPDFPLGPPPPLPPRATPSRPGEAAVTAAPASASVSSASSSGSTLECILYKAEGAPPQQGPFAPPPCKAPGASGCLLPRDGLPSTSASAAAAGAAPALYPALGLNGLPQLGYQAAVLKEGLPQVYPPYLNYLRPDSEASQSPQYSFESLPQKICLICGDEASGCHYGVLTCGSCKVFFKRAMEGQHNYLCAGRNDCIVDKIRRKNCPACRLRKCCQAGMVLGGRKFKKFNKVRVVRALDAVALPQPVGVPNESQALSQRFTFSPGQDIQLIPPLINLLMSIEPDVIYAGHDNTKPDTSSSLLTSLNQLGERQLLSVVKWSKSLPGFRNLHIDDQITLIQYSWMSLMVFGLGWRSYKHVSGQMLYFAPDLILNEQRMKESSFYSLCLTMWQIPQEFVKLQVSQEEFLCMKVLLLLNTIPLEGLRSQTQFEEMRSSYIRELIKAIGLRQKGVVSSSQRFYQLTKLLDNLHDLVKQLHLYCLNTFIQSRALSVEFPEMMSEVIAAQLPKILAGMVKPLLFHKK
Sequence of Thyrotropin receptor (Homo sapiens) (P16473 whole entry, looked up): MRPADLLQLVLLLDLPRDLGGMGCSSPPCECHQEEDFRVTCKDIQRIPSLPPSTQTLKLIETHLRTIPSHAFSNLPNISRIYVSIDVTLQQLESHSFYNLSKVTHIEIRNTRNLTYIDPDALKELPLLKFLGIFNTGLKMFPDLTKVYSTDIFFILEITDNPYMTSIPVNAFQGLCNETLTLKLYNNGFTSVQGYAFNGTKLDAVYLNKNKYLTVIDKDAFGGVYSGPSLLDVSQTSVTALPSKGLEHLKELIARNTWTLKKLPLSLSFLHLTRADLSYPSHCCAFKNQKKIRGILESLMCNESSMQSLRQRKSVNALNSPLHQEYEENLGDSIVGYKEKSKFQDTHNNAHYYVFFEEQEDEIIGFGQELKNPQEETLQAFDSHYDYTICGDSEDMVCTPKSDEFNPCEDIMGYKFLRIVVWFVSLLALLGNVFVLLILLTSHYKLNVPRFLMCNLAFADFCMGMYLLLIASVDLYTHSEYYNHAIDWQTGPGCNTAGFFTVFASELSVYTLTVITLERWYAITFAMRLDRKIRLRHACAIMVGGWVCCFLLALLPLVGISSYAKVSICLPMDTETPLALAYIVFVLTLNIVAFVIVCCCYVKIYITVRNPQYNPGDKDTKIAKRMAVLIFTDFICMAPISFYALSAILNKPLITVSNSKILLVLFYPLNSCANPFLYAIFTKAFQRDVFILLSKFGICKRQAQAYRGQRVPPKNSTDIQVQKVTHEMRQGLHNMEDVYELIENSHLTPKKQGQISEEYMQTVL
Sequence of Androgen receptor (Homo sapiens) (P10275 whole entry, looked up): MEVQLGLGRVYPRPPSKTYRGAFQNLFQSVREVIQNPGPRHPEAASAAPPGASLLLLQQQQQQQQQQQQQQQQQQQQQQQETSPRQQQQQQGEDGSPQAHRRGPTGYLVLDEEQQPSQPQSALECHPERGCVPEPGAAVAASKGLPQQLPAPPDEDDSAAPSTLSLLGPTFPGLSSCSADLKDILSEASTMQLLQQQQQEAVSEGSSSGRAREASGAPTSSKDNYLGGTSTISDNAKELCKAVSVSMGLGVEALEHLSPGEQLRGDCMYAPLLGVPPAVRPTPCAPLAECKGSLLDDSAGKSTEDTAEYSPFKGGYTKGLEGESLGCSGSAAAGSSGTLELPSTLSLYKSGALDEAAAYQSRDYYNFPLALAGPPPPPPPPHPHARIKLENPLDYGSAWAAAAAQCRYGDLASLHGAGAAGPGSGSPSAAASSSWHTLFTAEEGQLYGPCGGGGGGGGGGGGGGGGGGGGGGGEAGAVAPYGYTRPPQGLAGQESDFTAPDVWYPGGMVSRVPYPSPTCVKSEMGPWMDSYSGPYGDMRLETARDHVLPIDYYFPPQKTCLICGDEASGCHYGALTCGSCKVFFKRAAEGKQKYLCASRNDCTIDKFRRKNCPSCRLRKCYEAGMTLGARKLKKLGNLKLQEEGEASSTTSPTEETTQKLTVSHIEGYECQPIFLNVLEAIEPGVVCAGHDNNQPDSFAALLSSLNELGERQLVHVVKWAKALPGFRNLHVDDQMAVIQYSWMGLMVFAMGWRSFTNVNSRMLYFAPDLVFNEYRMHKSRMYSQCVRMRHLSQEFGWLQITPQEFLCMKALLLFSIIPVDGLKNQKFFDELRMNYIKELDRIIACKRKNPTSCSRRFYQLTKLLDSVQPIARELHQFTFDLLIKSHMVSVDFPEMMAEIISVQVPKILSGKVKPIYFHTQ

O=[N+]([O-])c1cc([N+](=O)[O-])c2ccccc2c1
inactive: [1] | [2] | [3] | [4] | [5] | [6] | [7]

Oc1c(Br)c(Br)c(Br)c(Br)c1Br
active: [10] 27.5 µM
inactive: [2] | [8] | [9] | [5] | [11] | [12] | [7]

O=C(O)c1cc[c]([Hg][Cl])cc1
active: [10] 15.4 µM | [13] 68.6 µM
inactive: [1] | [8] | [3] | [9] | [5] | [11] | [6] | [7]

O=c1ssc(Cl)c1Cl
inactive: [8] | [9] | [14] | [15] | [11] | [12] | [13]
active: [1] 68.6 µM

CN(C)c1ccc(N=Nc2ccccc2)cc1
inactive: [2] | [3] | [4] | [14] | [5] | [11] | [12] | [6] | [7]
active: [1] 48.6 µM | [9] 48.6 µM

S=C(SSC(=S)N1CCCCC1)N1CCCCC1
inactive: [1] | [3] | [16] | [9] | [4] | [5] | [11] | [12]
active: [14] 0.531 µM

Nc1ccc([N+](=O)[O-])cc1Cl
active: [9] 54.5 µM | [10] 54.5 µM
not listed: [1] | [6] | [7] | [13] | [15] | [18]
inactive: all other assays above

CN(C)[C@@H]1C(=O)C(C(N)=O)=C(O)[C@@]2(O)C(=O)C3=C(O)c4c(O)ccc(Cl)c4[C@@](C)(O)[C@H]3C[C@@H]12
inactive: [1] | [2] | [3] | [9] | [14] | [5] | [11] | [6] | [7]

c1ccc2cc3c(cc2c1)-c1cccc2cccc-3c12
inactive: [18] | [2] | [8] | [3] | [14] | [15] | [5] | [11] | [13]

c1cc[c]([Sb]([c]2ccccc2)[c]2ccccc2)cc1
inactive: [1] | [3] | [16] | [9] | [5] | [11] | [6] | [7] | [13]

Cc1cc(C(C)(C)c2cc(C)c(O)c(C)c2)cc(C)c1O
active: [18] 52.7 µM | [2] 26.4 µM | [14] 41.8 µM | [15] 59.1 µM
inactive: [17] | [3] | [16] | [9] | [5] | [7]

O=[N+]([O-])O.O=[N+]([O-])O.[Cd]
active: [2] 54.5 µM | [14] 3.06 µM | [15] 4.86 µM | [13] 5.45 µM
inactive: [1] | [3] | [16] | [5]
